15 molecules from PubChem BioAssay (NCI) can be followed below.

Holding throughout (assay): NCI-60 one-dose screen, 48 h (100 = growth as untreated, 0 = no growth, -100 = all killed)
What all share (details): 10 µM unless noted

For assay [1], the system named is DU-145 prostate.
The subject of assay [2] is K-562 leukemia.
Assay [3] has as its system MALME-3M melanoma.
The test system of assay [4] is MDA-MB-231 breast.
Assay [5] has as its system RXF 393 renal.
Assay [6] concerns SF-268 CNS.
Assay [7] has as its system SF-295 CNS.
The subject of assay [8] is SF-539 CNS.
The subject of assay [9] is M14 melanoma.

Structures are written as SMILES. About 83,000 compounds went through this panel and 20% of them were active in at least one assay; those are over-represented in the sample as a whole.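 Single-concentration screen, 48 h exposure, 96-well plates. Endpoint: percent growth. Below 10 = active.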 A number with no mark means an inactive call. Calls of active or inactive are those of the source.

For the molecule `Cc1ccc2c(c1)C(C)Cc1c(ncnc1-n1cnc3ccccc31)N2C` (stereo not given), the growth is 8.43% (active) in [1]; 6.64% (active) in assay [2]; 65.6% in assay [3]; 25.1% in assay [4]; 21.5% in assay [5]; 34.1% in assay [6]. Also, the growth in assay [7] was -11.4% (active); in assay [8], -33.1% (active); in assay [9], 18.1%.

`Cc1cc2c(C(C)C)c(O)c(O)c(C=NCCCCC(=O)O)c2c(O)c1-c1c(C)cc2c(C(C)C)c(O)c(O)c(C=NCCCCC(=O)O)c2c1O`: the growth in assay [1] was 63.8%; in [2] it was 26.4%; in assay [3], 78.8%; in [4] it was 40%; in assay [5] it was 57%; in assay [6], 44.2%. In addition, the growth is 27.3% in assay [7], 42.2% in assay [8] and 66.9% in assay [9].

As to `COc1cc(C(=O)N2CCN(C(=O)c3ccco3)CC2)c(N)cc1OCc1ccccc1`, the growth in assay [1] is 115%; in assay [2] it was 85.3%; in [3] it was 107%; in [4] it was 101%; in [5], 89.9%; in assay [6], 108%. The growth is 115% in assay [7], 98.2% in [8] and 102% in [9].

For the molecule `Cc1c(C(=O)NCc2ccccc2)[n+](=O)c2cc(F)ccc2n1[O-]`, the growth in [1] was 99.8%; in assay [2] it was 214%; in assay [3], 114%; in assay [4], 111%; in [5] it was 33.1%; in assay [6], 111%. In addition, the growth in assay [7] is 88.4%; in [8], 103%; in [9], 99.5%.

On to `COc1cc(-n2nc(C(=O)Nc3ccc(C(=O)O)cc3)nc2-c2ccccc2)cc(OC)c1OC`, for which the growth was 70.6% in assay [1]; 100% in [2]; 94.2% in assay [3]; 99% in assay [4]; 106% in assay [5]; 92% in assay [6]. In addition, the growth in assay [7] is 103%; in assay [8], 106%; in [9] it was 100%.

Take `CCOC(=O)/C=C\C(=O)NC(N)=O`: the growth in assay [1] was 106%; in assay [2], 94.4%; in [3], 102%; in assay [4], 103%; in assay [5], 101%; in assay [6], 106%. The growth in [7] is 106%; in assay [8], 108%; in assay [9], 96.7%.

Turning to `CCCS(=O)(=O)c1nc(NC2CC2)cc(-c2ccc3c(ccn3C3CC(C)(C)NC(C)(C)C3)c2)n1`, the growth in assay [1] was 8.45% (active); in assay [2], -52.6% (active); in assay [3] it was -56.3% (active); in assay [4], -78.8% (active); in assay [5], -87.3% (active); in [6], -48.7% (active). Moreover, the values for the growth in assay [7], in [8] and in assay [9] were -48.9% (active), -88.1% (active) and -78.2% (active), respectively.

For `CC(C)CCC[C@@H](C)[C@H]1CC[C@H]2[C@@H]3CC[C@H]4C/C(=N/O)CC[C@]4(C)[C@H]3CC[C@]12C`, the growth was 116% in [1]; 91.2% in assay [2]; 104% in assay [3]; 98.8% in assay [4]; 102% in assay [5]; 110% in [6]. Besides, the growth in assay [7] is 101%; in assay [8] it was 109%; in assay [9], 104%.

Take `COc1ccc(/C=C/C(=O)/C=C/c2cc3ccc(Cl)cc3[nH]c2=O)cc1`: the growth in [1] was 88.2%; in assay [2], 53.2%; in [3] it was 107%; in assay [4] it was 59.4%; in assay [5], 86.9%; in assay [6], 86.5%. In addition, the growth in assay [7] is 94.8%; in [8], 92%; in [9] it was 86.4%.

`Cc1cc(C(=O)O)c(N)c(C)n1`: the growth in assay [1] is 110%; in assay [2], 104%; in [3], 109%; in assay [4], 106%; in [5] it was 121%; in assay [6] it was 104%. For the same molecule, the growth in assay [7] is 111%; in assay [8], 102%; in assay [9], 102%.

For `Cc1oc2ncnc(Nc3ccccc3)c2c1C(=O)NCCO`, the growth in [1] is 105%; in assay [2], 29.4%; in [3], 107%; in [4] it was 75%; in assay [5] it was 104%; in assay [6], 99.8%. The growth was 100% in [7], 88.6% in assay [8] and 106% in [9].

With `CCC#CC[C@H]1C/C=C2/C(=O)C=C[C@@H]2C/C=C\CCCC(=O)O1`, the growth in assay [1] was 9.38% (active); in assay [2], 2.38% (active); in [3] it was 1.52% (active); in assay [4] it was 16.1%; in [5], -65.4% (active); in assay [6] it was 5.57% (active). The growth was 4.47% (active) in [7], 8.07% (active) in assay [8] and 2.84% (active) in [9].

For the molecule `CCCCCCCN(CCCCCCC)C(=N)c1ccc(OC)c2ccccc12`, the growth in [1] is -96.4% (active); in [2], -47.9% (active); in assay [3], -72% (active); in [4], -77.2% (active); in [5], -94.5% (active); in assay [6], -91% (active). Further, the growth is -89.9% (active) in assay [7], -88% (active) in assay [8] and -85.9% (active) in [9].

Turning to `CC/C=C\C/C=C\C[C@H](O)C/C=C1/C(=O)C=C[C@H]1C/C=C\CCC(=O)OC`, the growth is 46% [8.25 µM] in assay [1]; 5.45% [8.25 µM] (active) in [2]; 41.6% [8.25 µM] in assay [3]; 21% [8.25 µM] in assay [4]; 21.3% [8.25 µM] in assay [5]; 20.6% [8.25 µM] in assay [6]. For the same molecule, the growth in assay [7] is 82.4% [8.25 µM]; in assay [8] it was 17% [8.25 µM]; in [9], 12.7% [8.25 µM].

Consider `O=C(Cc1c(F)cccc1Cl)Nc1ccc(S(=O)(=O)Nc2ncccn2)cc1`, for which the growth in assay [1] is 104%; in [2], 89.7%; in assay [3] it was 124%; in assay [4] it was 109%; in [5] it was 38.1%; in assay [6], 116%. Moreover, the growth was 92.5% in assay [7], 96.5% in assay [8] and 110% in assay [9].
